Source: PubChem BioAssay
NPR1 antag: Natriuretic polypeptide receptor (hNpr1) antagonism - Primary qHTS; Atrial natriuretic peptide receptor 1 (Homo sapiens), P16066; HEK293 hNpr1 GloSensor cGMP, ANP-stimulated luminescence; Potency, µM (top dose mostly 46.3 µM), actives largely listed as inhibitors; 1.6% of 76,000 active; AID 1347048, 2019; calls by dose curve; further: nearly all actives have a fitted effect of over 60% in size
Target sequence (P16066 whole entry, looked up): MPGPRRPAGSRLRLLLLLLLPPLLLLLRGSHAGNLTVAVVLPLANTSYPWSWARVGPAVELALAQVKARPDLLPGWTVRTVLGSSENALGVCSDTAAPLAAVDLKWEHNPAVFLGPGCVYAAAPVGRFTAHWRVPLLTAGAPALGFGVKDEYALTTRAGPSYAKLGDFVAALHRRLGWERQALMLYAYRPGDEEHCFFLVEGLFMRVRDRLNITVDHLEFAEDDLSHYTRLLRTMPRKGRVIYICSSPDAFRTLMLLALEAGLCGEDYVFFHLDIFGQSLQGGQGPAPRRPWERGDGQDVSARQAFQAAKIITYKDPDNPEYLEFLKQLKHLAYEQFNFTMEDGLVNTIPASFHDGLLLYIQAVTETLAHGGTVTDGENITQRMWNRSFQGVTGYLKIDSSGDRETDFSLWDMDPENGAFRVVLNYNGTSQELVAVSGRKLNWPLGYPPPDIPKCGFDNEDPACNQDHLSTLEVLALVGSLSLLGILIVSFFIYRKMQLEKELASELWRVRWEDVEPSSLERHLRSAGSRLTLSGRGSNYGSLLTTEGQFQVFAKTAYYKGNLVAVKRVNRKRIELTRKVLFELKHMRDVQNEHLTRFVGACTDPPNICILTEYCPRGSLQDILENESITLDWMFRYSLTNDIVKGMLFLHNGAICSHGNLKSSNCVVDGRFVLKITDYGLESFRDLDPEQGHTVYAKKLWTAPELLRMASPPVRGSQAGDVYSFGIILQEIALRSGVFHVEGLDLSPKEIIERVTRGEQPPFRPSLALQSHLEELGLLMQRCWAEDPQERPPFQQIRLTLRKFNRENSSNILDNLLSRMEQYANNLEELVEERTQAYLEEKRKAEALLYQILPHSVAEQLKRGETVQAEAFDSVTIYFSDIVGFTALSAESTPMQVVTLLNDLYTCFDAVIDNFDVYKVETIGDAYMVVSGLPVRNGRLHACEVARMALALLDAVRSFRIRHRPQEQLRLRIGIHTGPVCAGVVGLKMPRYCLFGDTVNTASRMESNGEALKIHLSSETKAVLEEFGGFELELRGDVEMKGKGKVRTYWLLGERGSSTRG
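HEK293 cells stably expressing human Npr1 and cGMP GloSensor pGS-40F, loaded 2 h with 2% GloSensor reagent, given compound 30 min at room temperature. Luminescence read before and 20 min after 0.1 nM hNppA.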
HEK cytotox: Cytotoxic Profiling in HEK 293 Cell Line of Diverse Libraries Using Quantitative High-Throughput Screening | Potency, µM (doses to about 115 µM), actives largely listed as inhibitors | HEK 293 viability, ATP luminescence (CellTiter-Glo), 48-72 h | 6.6% of 94,000 active | AID 1345083, 2018; further: nearly all actives have a fitted effect of over 60% in size
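Pintool-delivered compounds were incubated with HEK 293 cells (250 cells/well) at 37 degree Celsius for 48 or 72 hr. ATP-dependent luminescence (CellTiter-Glo) then reported remaining viable cells.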
NIH3T3 tox: Cytotoxic Profiling in NIH 3T3 Cell Line of Diverse Libraries Using Quantitative High-Throughput Screening. NIH 3T3 viability, CellTiter-Glo ATP luminescence, 48-72 h. Potency, µM (highest dose often 96.7 µM), usual class: inhibitors. 4.3% of 94,000 active. AID 1345082, 2018; further: nearly all actives have a fitted effect of over 55% in size
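Viability of NIH 3T3 cells after 48 or 72 hr compound treatment at 37 °C was assessed by CellTiter-Glo, with luminescence imaged following a 10 min room-temperature step.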
FLuc inh: Firefly luciferase inhibition profiling of diverse chemical library using quantitative high-throughput screening; Luciferin 4-monooxygenase (Photinus pyralis), P08659; purified P. pyralis luciferase, luminescence, biochemical; Potency, µM (doses to about 115 µM), hits mostly inhibitors; 2.5% of 76,000 active; AID 1347043, 2019; further: nearly all actives have a fitted effect of over 65% in size
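FLuc 10nM, D-luciferin 10uM, ATP 10uM, Mg acetate 10mM, Tris acetate pH 7.5, Tween/BSA; cpd qHTS; enzyme added last; CCD luminescence.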
A number is an active result; ! = not active in a repeat. Shown are actives, neighbours in structure and some others; about 11% of the full set was active somewhere. Unless noted, the call rests on the fitted dose curve; in most records, active means well fitted curve in the direction sought with a large enough effect; inconclusive means small, poorly fitted or top-dose-only effect, or another doubt; inactive means no such curve, though single readings can be large; an effect the other way counts as inactive or inconclusive.

What do the screens show for `COCC1(c2n[nH]c(C3CCOCC3)n2)CCC1`?
NPR1 antag: inactive; HEK cytotox: inactive; NIH3T3 tox: inactive; FLuc inh: inactive

How did CC(C)C[C@@H]1N[C@H](C(=O)N2CCN(c3ncccn3)CC2)Cc2c[nH]c3cccc1c23 do in these assays?
NPR1 antag: inactive; HEK cytotox: 79µM; NIH3T3 tox: inconclusive; FLuc inh: inactive

How did O=C(Nc1cccc(Br)c1)N1CCC2(CC1)SCC(=O)N2Cc1ccco1 do in these assays?
NPR1 antag: inconclusive; HEK cytotox: 28µM; NIH3T3 tox: 16µM; FLuc inh: inconclusive

What do the screens show for `O=C(NC1CC1)C1CCCN(c2nccc(Nc3ccccc3F)n2)C1` (centres undefined)?
HEK cytotox: inconclusive; NIH3T3 tox: 89µM

How did CCc1ccc(CNC(=O)c2ccc3c(c2)N(CC)C2CCCCCN2C3=O)cc1 (centres undefined) do in these assays?
NPR1 antag: inactive; HEK cytotox: inconclusive; NIH3T3 tox: inconclusive; FLuc inh: inactive

How did CCS[C@H]1CCN2C(=O)c3cc(-c4ccccc4F)ccc3NC(=O)[C@H]12 do in these assays?
NPR1 antag: inactive; HEK cytotox: 89µM; NIH3T3 tox: inconclusive; FLuc inh: inactive

What do the screens show for `CN(Cc1ccccc1)Cc1cn([C@H]2CO[C@H]3[C@@H]2OC[C@@H]3NS(=O)(=O)c2cccs2)nn1`?
NPR1 antag: inactive; HEK cytotox: inconclusive; NIH3T3 tox: inconclusive; FLuc inh: inactive

What do the screens show for `COc1ccccc1Nc1ccnc(N2CCC(C(=O)N3CCOCC3)CC2)n1`?
HEK cytotox: inactive; NIH3T3 tox: inconclusive

How did COc1ccc(-c2cn3c(n2)N(C(=O)c2cccs2)CCC3)cc1 do in these assays?
NPR1 antag: inactive; HEK cytotox: inconclusive; NIH3T3 tox: inactive; FLuc inh: 35.5µM

What do the screens show for `O=C(NC1CCCC1)NC1CCN(Cc2cccc(-c3ccc(F)cc3F)c2)CC1`?
HEK cytotox: 35µM!; NIH3T3 tox: inconclusive

How did CNC(=O)[C@H]1C[C@]2(CCCCN(CCO)C2=O)N(C(=O)CC(C)(C)C)[C@H]1c1ccccc1 do in these assays?
HEK cytotox: inactive; NIH3T3 tox: inconclusive

What do the screens show for `CNC(=O)Cn1nc(C2CCN(C(=O)c3ccc(F)cc3)CC2)c2c1CCOC2`?
NPR1 antag: inactive; HEK cytotox: inactive; NIH3T3 tox: inactive; FLuc inh: inactive

How did COc1ccccc1-c1cccc(CN2CCCC(C(=O)NC(C)C)C2)c1 (centres undefined) do in these assays?
HEK cytotox: inconclusive; NIH3T3 tox: 39.8µM

What do the screens show for `CCC(=O)N1CCOc2ccc(CN3CCc4ccccc4C3)cc2C1`?
NPR1 antag: inactive; HEK cytotox: inconclusive; NIH3T3 tox: inactive; FLuc inh: inactive

What do the screens show for `CC1=C[C@@H](CNC(=O)CCC(=O)O)[C@H](C(C)C)C[C@H]1Cc1nc2ccccc2[nH]1`?
NPR1 antag: inactive; HEK cytotox: inactive; NIH3T3 tox: inconclusive; FLuc inh: inactive

Results for COCCCNC(=O)C1CCCN(c2nccc(Nc3ccccc3OC)n2)C1 (centres undefined) ?
HEK cytotox: inactive; NIH3T3 tox: inactive

How did Cc1nn(-c2ccccc2)c2c1C(C(C)C)N(C1CCN(C(=O)N(C)C)CC1)C2=O (centres undefined) do in these assays?
HEK cytotox: 45µM; NIH3T3 tox: inconclusive

Results for O=C(Nc1cccc(Br)c1)N1CCC2(CC1)SCC(=O)N2Cc1ccccc1 ?
NPR1 antag: inactive; HEK cytotox: 50µM; NIH3T3 tox: 16µM; FLuc inh: inactive

Results for CCc1noc([C@@H]2CC(F)(F)CN2C(=O)c2ccoc2C)n1 ?
NPR1 antag: inactive; HEK cytotox: inconclusive; NIH3T3 tox: inactive; FLuc inh: 35.5µM

How did CCOc1ccccc1CN1CC[C@H](c2n[nH]c(C)n2)[C@H](NC(=O)C2CCOCC2)C1 do in these assays?
NPR1 antag: inactive; HEK cytotox: inactive; NIH3T3 tox: inactive; FLuc inh: inactive

Results for CCOc1ccccc1C(=O)N1CCN(c2cc(-c3cccs3)[nH]n2)CC1 ?
NPR1 antag: inactive; HEK cytotox: 39.8µM; NIH3T3 tox: inconclusive; FLuc inh: inactive

What do the screens show for `N#Cc1cccc(C(=O)N2CCC(n3cc(-c4nc(-c5ccccc5)no4)nn3)CC2)c1`?
NPR1 antag: inactive; HEK cytotox: inconclusive; NIH3T3 tox: inactive; FLuc inh: inactive

What do the screens show for `CCCN(C)c1nccnc1OC1CCN(C(=O)C2CC2)C1` (centres undefined)?
NPR1 antag: inactive; HEK cytotox: inactive; NIH3T3 tox: inconclusive; FLuc inh: 39.8µM

Results for O=C1CCN(Cc2cccnc2)CCCC(C(=O)NCc2cc(F)cc(F)c2)CCN1 (centres undefined) ?
NPR1 antag: inactive; HEK cytotox: inactive; NIH3T3 tox: inactive; FLuc inh: inactive

What do the screens show for `COC(=O)c1cc2n(n1)CCCN(C(=O)COc1ccc(C)c(C)c1)C2`?
NPR1 antag: inactive; HEK cytotox: inactive; NIH3T3 tox: inactive; FLuc inh: inactive

Results for O=C(Nc1cccc(-c2ccc(N3CCOCC3)nn2)c1)Nc1ccccc1C(F)(F)F ?
NPR1 antag: inactive; HEK cytotox: inconclusive; NIH3T3 tox: inconclusive; FLuc inh: 2.24µM

Results for COCCC1(CO)CCCN(C(=O)c2ccc3c(c2)OCC(=O)N3)C1 (centres undefined) ?
NPR1 antag: inactive; HEK cytotox: inactive; NIH3T3 tox: inactive; FLuc inh: inactive

Results for CC(=O)N1CCN(C(=O)C2CCCN2C(=O)c2cccc(-c3ccccn3)c2)CC1 (centres undefined) ?
HEK cytotox: inactive; NIH3T3 tox: inactive

How did O=c1n(-c2ccc(C(F)(F)F)cc2)nc2n1CCN(Cc1ccsc1)C2 do in these assays?
HEK cytotox: 50µM; NIH3T3 tox: inconclusive

What do the screens show for `CC(=O)Nc1ccc(CN2CCC3(CC2)CC(c2cccnc2)=NO3)cc1`?
NPR1 antag: inactive; HEK cytotox: inactive; NIH3T3 tox: inactive; FLuc inh: inactive

How did Cc1cccc(-c2nc(Cn3c(-c4ccccc4)nc(C)c(CCO)c3=O)c(C)o2)c1 do in these assays?
NPR1 antag: inactive; HEK cytotox: 79µM; NIH3T3 tox: inconclusive; FLuc inh: inactive

What do the screens show for `N#Cc1ccc(C(=O)N2CCCC(n3cc(-c4nc(-c5ccccc5)no4)nn3)C2)cc1` (centres undefined)?
NPR1 antag: 11µM; HEK cytotox: inconclusive; NIH3T3 tox: inactive; FLuc inh: inconclusive

How did CN(C)c1cccc(-c2cc(-c3cn[nH]c3)c3cncn3c2)c1 do in these assays?
NPR1 antag: inactive; HEK cytotox: inconclusive; NIH3T3 tox: 14µM; FLuc inh: inconclusive

Results for CN(c1ccccc1)c1cc(=O)c2ccnc(N3CCN(c4ccccn4)CC3)c2o1 ?
NPR1 antag: inactive; HEK cytotox: 35.5µM; NIH3T3 tox: inconclusive; FLuc inh: inactive
